Assay results: the supplement of paper PMC10849652
About 8,800 targets were measured; listed, in parts, are those with a hit and a random draw of the rest. About 0.5% of all pairs of compound and target were hits. A number with no mark means an inactive call.

Columns and labels:
Assay in all cases: log2 fold change, soluble protein after heating vs DMSO (PISA); higher = thermal stabilisation; K562 lysate, 10 uM; active = over 0.2 and 3.5 SD of the protein, either way, in both replicates (recomputed)
alvocidib = compound: CN1CC[C@H](c2c(O)cc(O)c3c(=O)cc(-c4ccccc4Cl)oc23)[C@H](O)C1 [alvocidib]
Method in brief: (§1)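 Log-two fold change in thermal stability relative to solvent controls is reported from duplicates. For each sample, crude K562 extract from dounce-homogenised pellets in PBS pH 7.4 with 1 mM MgCl2, at 1 mg/mL protein, was treated with 10 μM compound for 30 min. Aliquots heated for 3 min across 48°C-58°C were pooled, brought to 0.5% NP-40 at 4°C and cleared at 21,000xg for 90 min. The supernatant was quantified by TMTpro 16plex LC-MS/MS with channel sums equalised.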

Tubastatin A = compound: CN1CCc2c(c3ccccc3n2Cc2ccc(C(=O)NO)cc2)C1 [Tubastatin A]
Method in brief: as §1

[1] = compound: CNC(=O)C1=CC=CC=C1NC2=NC(=NC=C2Cl)NC3=C(C=C(C=C3)N4CCOCC4)OC
Method in brief: as §1

defactinib = compound: CNC(=O)c1ccc(Nc2ncc(C(F)(F)F)c(NCc3nccnc3N(C)S(C)(=O)=O)n2)cc1 [defactinib]
Method in brief: as §1

[2] = compound: CNc1nc(-c2ccc3c(N)n[nH]c3c2)cc(N2C[C@@H](C(=O)NC3CCCCC3)CC[C@H]2C)n1
Method in brief: as §1

encorafenib = compound: COC(=O)N[C@@H](C)CNc1nccc(-c2cn(C(C)C)nc2-c2cc(Cl)cc(NS(C)(=O)=O)c2F)n1 [encorafenib]
Method in brief: as §1

[3] = compound: COC(=O)[C@H](CCSC)NC(=O)C1=C(C=C(C=C1)NC[C@H](CS)N)C2=CC=CC=C2
Method in brief: as §1

alisertib = compound: COc1cc(Nc2ncc3c(n2)-c2ccc(Cl)cc2C(c2c(F)cccc2OC)=NC3)ccc1C(=O)O [alisertib]
Method in brief: as §1

[4] = compound: COc1cc2nc(-c3cc(F)ccc3O)nc(N[C@@H]3CNC[C@H]3C(C)(C)O)c2cc1OC
Method in brief: as §1

gefitinib = compound: COc1cc2ncnc(Nc3ccc(F)c(Cl)c3)c2cc1OCCCN1CCOCC1 [gefitinib]
Method in brief: as §1

lapatinib = compound: CS(=O)(=O)CCNCc1ccc(-c2ccc3ncnc(Nc4ccc(OCc5cccc(F)c5)c(Cl)c4)c3c2)o1 [lapatinib]
Method in brief: as §1

pictilisib = compound: CS(=O)(=O)N1CCN(Cc2cc3nc(-c4cccc5[nH]ncc45)nc(N4CCOCC4)c3s2)CC1 [pictilisib]
Method in brief: as §1

crizotinib = compound: C[C@@H](Oc1cc(-c2cnn(C3CCNCC3)c2)cnc1N)c1c(Cl)ccc(F)c1Cl [crizotinib]
Method in brief: as §1

[5] = compound: C[C@H](C1=CC=C(C=C1)C(=O)NC2=C3C=CNC3=NC=C2)N
Method in brief: as §1

duvelisib = compound: C[C@H](Nc1ncnc2nc[nH]c12)c1cc2cccc(Cl)c2c(=O)n1-c1ccccc1 [duvelisib]
Method in brief: as §1

gandotinib = compound: Cc1cc(Nc2cc(CN3CCOCC3)c3nc(C)c(Cc4ccc(Cl)cc4F)n3n2)n[nH]1 [gandotinib]
Method in brief: as §1

tozasertib = compound: Cc1cc(Nc2cc(N3CCN(C)CC3)nc(Sc3ccc(NC(=O)C4CC4)cc3)n2)n[nH]1 [tozasertib]
Method in brief: as §1

doramapimod = compound: Cc1ccc(-n2nc(C(C)(C)C)cc2NC(=O)Nc2ccc(OCCN3CCOCC3)c3ccccc23)cc1 [doramapimod]
Method in brief: as §1

bafetinib = compound: Cc1ccc(NC(=O)c2ccc(CN3CC[C@H](N(C)C)C3)c(C(F)(F)F)c2)cc1Nc1nccc(-c2cncnc2)n1 [bafetinib]
Method in brief: as §1

[6] = compound: Cc1cccc(CC(=O)N2CCc3c2ccc(-c2cn(C)c4ncnc(N)c24)c3F)n1
Method in brief: as §1

Chain of UniProt Q53EL6 (Q53EL6 whole entry, looked up): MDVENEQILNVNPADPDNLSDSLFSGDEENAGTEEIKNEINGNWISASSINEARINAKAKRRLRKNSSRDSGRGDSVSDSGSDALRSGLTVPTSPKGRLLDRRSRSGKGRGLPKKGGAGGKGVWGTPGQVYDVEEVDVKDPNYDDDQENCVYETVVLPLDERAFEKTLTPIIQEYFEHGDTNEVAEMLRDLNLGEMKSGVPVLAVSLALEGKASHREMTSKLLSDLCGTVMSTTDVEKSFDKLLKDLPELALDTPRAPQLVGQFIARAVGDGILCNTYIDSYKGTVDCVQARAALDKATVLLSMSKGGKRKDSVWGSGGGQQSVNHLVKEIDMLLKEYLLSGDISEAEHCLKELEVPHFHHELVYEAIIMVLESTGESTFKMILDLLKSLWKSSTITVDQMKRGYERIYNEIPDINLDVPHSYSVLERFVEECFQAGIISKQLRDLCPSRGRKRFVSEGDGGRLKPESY
Chain of UniProt Q29RF7 (Q29RF7 whole entry, looked up): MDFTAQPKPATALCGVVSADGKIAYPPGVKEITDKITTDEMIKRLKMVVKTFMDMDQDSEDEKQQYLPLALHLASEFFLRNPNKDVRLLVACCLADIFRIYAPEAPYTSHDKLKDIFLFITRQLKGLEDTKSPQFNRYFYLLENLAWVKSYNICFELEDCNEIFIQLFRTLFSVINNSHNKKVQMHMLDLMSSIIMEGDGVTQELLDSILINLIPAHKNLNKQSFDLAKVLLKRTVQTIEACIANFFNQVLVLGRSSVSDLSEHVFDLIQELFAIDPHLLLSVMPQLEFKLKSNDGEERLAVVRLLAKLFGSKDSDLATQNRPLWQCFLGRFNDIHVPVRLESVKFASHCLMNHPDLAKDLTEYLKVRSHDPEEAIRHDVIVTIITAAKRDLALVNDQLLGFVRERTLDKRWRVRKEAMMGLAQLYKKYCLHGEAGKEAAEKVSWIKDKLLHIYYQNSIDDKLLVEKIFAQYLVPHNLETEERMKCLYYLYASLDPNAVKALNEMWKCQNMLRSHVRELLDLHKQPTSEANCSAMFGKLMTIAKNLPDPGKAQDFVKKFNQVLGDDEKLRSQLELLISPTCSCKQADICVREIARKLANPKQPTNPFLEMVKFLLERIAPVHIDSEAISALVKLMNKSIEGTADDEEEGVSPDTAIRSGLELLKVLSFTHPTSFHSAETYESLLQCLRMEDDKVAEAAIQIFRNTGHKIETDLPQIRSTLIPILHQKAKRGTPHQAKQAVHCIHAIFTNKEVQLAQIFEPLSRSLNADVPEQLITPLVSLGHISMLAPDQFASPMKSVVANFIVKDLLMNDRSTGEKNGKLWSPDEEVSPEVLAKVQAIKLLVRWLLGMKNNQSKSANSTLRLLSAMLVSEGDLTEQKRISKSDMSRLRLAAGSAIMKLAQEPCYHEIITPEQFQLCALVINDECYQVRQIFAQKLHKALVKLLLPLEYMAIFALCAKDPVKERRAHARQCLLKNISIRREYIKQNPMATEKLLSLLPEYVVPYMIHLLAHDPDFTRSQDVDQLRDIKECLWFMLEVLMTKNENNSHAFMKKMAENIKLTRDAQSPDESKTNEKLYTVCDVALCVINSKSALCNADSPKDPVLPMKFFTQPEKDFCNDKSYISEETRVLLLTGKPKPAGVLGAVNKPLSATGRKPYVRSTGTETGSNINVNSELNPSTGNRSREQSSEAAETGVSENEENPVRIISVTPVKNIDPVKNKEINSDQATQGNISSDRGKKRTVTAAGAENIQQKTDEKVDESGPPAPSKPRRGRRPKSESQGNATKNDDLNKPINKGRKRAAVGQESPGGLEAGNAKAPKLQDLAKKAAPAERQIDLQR
Chain of UniProt Q05655 (Q05655 whole entry, looked up): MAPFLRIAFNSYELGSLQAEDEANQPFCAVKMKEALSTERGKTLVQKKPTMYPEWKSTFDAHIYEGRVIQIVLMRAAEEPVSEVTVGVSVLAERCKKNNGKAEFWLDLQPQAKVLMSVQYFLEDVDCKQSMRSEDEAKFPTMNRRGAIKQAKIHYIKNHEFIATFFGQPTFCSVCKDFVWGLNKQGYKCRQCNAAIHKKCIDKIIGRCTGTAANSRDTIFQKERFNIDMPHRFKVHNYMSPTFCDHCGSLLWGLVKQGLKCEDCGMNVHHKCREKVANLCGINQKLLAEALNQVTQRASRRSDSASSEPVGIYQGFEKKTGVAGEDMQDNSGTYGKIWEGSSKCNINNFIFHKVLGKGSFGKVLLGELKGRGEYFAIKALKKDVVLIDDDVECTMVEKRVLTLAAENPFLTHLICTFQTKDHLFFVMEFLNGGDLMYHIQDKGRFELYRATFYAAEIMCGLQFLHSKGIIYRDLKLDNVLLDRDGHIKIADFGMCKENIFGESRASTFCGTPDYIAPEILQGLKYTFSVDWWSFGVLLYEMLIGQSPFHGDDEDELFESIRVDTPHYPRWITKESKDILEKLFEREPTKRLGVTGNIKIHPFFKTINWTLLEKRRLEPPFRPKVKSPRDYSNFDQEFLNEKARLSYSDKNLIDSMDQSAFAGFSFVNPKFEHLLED
Chain of UniProt P50336 (P50336 whole entry, looked up): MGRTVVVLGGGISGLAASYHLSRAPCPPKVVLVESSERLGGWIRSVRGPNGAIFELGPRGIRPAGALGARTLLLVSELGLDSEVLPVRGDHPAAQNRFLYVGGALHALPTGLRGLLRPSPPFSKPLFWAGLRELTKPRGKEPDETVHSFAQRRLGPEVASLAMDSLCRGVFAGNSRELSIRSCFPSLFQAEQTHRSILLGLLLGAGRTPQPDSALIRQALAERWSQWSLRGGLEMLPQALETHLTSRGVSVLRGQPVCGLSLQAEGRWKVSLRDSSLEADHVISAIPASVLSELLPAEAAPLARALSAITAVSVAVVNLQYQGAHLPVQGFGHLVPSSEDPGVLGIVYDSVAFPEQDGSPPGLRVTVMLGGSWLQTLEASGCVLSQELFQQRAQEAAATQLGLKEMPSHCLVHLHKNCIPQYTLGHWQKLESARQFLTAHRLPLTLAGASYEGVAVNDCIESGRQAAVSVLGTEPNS
Chain of UniProt Q9UHX1 (Q9UHX1 whole entry, looked up): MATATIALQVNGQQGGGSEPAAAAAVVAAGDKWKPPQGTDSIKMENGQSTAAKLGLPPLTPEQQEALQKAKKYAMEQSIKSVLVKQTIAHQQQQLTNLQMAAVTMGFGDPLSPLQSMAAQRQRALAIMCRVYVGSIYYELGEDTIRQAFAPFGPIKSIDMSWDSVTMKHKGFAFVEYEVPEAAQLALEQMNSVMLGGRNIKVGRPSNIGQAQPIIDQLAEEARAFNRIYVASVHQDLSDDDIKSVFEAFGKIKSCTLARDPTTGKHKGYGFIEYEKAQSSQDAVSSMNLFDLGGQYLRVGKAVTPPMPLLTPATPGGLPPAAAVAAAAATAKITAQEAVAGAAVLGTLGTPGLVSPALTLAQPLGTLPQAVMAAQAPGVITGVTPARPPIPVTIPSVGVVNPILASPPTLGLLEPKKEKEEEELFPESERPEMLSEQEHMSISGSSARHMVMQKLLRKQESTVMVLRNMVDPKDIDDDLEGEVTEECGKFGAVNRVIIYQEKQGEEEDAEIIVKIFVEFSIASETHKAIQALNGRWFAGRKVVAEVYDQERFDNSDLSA
Chain of UniProt P46020 (P46020 whole entry, looked up): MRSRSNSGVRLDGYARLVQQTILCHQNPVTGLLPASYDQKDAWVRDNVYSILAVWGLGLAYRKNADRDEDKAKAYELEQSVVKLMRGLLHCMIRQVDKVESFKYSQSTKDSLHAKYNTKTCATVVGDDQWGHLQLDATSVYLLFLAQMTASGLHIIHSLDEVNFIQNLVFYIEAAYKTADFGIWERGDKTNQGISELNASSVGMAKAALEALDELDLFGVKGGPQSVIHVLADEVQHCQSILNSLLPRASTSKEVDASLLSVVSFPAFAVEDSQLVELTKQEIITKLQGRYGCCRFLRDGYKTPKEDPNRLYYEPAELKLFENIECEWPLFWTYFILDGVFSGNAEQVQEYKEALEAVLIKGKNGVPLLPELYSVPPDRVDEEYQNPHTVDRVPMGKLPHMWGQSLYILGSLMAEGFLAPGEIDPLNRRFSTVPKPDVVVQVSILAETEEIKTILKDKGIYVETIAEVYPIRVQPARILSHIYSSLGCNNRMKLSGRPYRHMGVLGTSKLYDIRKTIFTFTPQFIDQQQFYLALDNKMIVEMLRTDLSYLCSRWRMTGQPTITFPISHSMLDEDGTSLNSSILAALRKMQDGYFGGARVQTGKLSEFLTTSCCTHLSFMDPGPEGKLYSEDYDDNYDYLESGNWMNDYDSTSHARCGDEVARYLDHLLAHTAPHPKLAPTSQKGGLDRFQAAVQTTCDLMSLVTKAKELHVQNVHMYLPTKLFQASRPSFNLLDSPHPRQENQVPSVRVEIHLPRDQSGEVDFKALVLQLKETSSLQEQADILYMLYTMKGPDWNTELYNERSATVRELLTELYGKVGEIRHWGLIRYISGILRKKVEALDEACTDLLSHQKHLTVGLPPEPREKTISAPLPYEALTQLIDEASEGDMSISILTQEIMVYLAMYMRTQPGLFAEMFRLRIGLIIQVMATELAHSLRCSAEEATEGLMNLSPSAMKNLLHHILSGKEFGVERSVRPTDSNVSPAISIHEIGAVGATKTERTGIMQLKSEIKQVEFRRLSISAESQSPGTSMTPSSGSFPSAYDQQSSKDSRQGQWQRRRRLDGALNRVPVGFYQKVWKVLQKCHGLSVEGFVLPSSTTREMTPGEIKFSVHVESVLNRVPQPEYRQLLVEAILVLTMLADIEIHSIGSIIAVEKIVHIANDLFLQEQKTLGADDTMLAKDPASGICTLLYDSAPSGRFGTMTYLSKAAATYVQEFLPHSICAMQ
Chain of UniProt P07737 (P07737 whole entry, looked up): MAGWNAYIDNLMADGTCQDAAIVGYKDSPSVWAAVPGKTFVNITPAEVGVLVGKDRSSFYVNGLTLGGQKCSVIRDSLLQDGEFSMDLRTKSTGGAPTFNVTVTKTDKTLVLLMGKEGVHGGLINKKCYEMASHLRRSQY

| Target | log2 fold change (alvocidib) | log2 fold change (Tubastatin A) | log2 fold change [1] | log2 fold change (defactinib) | log2 fold change [2] | log2 fold change (encorafenib) | log2 fold change [3] | log2 fold change (alisertib) | log2 fold change [4] | log2 fold change (gefitinib) | log2 fold change (lapatinib) | log2 fold change (pictilisib) | log2 fold change (crizotinib) | log2 fold change [5] | log2 fold change (duvelisib) | log2 fold change (gandotinib) | log2 fold change (tozasertib) | log2 fold change (doramapimod) | log2 fold change (bafetinib) | log2 fold change [6] |
| --- | --- | --- | --- | --- | --- | --- | --- | --- | --- | --- | --- | --- | --- | --- | --- | --- | --- | --- | --- | --- |
| PKP3 isoform 2 (UniProt Q9Y446) | -0.011 | -0.126 | 0.067 | 0.035 | 0.017 | 0.098 | 0.095 | 0.019 | 0.031 | -0.018 | -0.007 | -0.004 | 0.043 | -0.024 | -0.048 | 0.04 | -0.039 | 0.08 | -0.085 | 0.027 |
| PDCD4 (UniProt Q53EL6) | 0.01 | -0.033 | 0.017 | 0.002 | 0.019 | 0.019 | -0.034 | -0.005 | 0.015 | -0.003 | -0.026 | -0.003 | -0.055 | -0.051 | -0.022 | 0.009 | -0.002 | 0.011 | -0.038 | 0.062 |
| PDS5A (UniProt Q29RF7) | 0.023 | -0.21 | 0.016 | 0.016 | -0.054 | 0.048 | -0.003 | 0.014 | 0 | -0.005 | -0.024 | -0.053 | -0.123 | -0.09 | 0.023 | -0.127 | 0.008 | 0.006 | -0.075 | 0.125 |
| PRKACA (UniProt P17612) | -0.118 | 0.008 | 0.034 | 0.177 | 0.082 | -0.052 | -0.059 | 0.027 | 0.558 (active) | -0.01 | -0.008 | -0.012 | 0.022 | -0.159 | -0.059 | 0.115 | -0.12 | -0.113 | -0.073 | 0.151 |
| POGK (UniProt Q9P215) | -0.015 | -0.011 | 0.001 | 0.059 | -0.02 | -0.052 | 0.028 | 0.071 | -0.012 | -0.013 | -0.055 | -0.026 | 0.022 | -0.384 (active) | 0.01 | 0.095 | -0.101 | 0.111 | -0.109 | 0.142 |
| PFN1 (UniProt P07737) | -0.002 | -0.01 | -0.007 | 0.006 | -0.024 | -0.005 | -0.097 | 0.004 | -0.013 | 0.004 | 0.01 | -0.003 | 0.016 | -0.006 | 0.009 | 0.007 | -0.004 | 0.007 | 0 | 0.007 |
| PHKA1 (UniProt P46020) | 0.047 | -0.073 | 0.168 | 0.08 | -0.029 | 0.004 | 0.065 | -0.014 | 0.084 | 0.041 | -0.117 | -0.003 | -0.001 | -0.042 | -0.044 | 0.069 | 0.009 | 0.024 | 0.051 | -0.047 |
| PRKCD (UniProt Q05655) | -0.082 | 0.036 | -0.012 | -0.032 | -0.003 | -0.009 | 0.056 | -0.031 | 0.235 (active) | 0.002 | -0.143 | 0.003 | -0.011 | -0.135 | 0.024 | 0.009 | 0.015 | 0.005 | -0.069 | 0.007 |
| PUF60 (UniProt Q9UHX1) | 0.003 | 0.019 | -0.02 | -0.012 | 0.008 | -0.013 | 0.019 | 0.005 | -0.009 | -0.022 | 0 | -0.037 | 0.036 | 0.092 | -0.01 | -0.05 | -0.017 | -0.012 | 0.012 | -0.058 |
| PIP4K2C (UniProt Q8TBX8) | 0.47 (active) | 0.022 | 0.125 | 0.092 | -0.07 | 0.139 | -0.085 | 0.013 | 0.104 | 0.083 | -0.043 | 0.063 | -0.036 | -0.128 | 0.033 | 0.109 | -0.06 | 0.006 | 0.664 (active) | -0.032 |
| POLR2G (UniProt P62487) | -0.034 | 0.012 | 0.038 | 0.027 | 0.019 | 0.007 | -0.032 | 0.016 | 0.017 | -0.01 | -0.001 | -0.048 | 0.016 | -0.04 | 0.03 | -0.002 | -0.04 | -0.011 | 0.004 | -0.006 |
| PFAS (UniProt O15067) | -0.015 | -0.01 | 0.009 | 0.022 | 0 | -0.004 | 0.119 | 0.009 | -0.011 | -0.009 | -0.01 | -0.011 | -0.067 | -0.011 | -0.009 | 0.002 | -0.008 | 0.035 | -0.028 | 0.019 |
| PSMB9 (UniProt P28065) | -0.052 | 0.076 | 0.006 | 0.034 | 0.31 | -0.076 | 0.027 | -0.04 | 0.139 | -0.016 | -0.093 | 0.028 | -0.098 | -0.033 | 0.01 | 0.013 | -0.087 | -0.033 | -0.25 | 0.022 |
| PPOX (UniProt P50336) | -0.004 | -0.124 | 0.257 | -0.03 | 0.107 | -0.017 | 0.076 | 0.005 | -0.035 | -0.043 | 0.379 (active) | 0.111 | -0.068 | -0.075 | 0.04 | 0.581 (active) | 0.003 | 0.206 | -0.028 | 0.11 |
| PTGS1 isoform 6 (UniProt P23219) | -0.154 | 0.023 | -0.052 | -0.119 | -0.057 | -0.008 | 0.027 | -0.051 | 0.021 | -0.011 | 0.004 | -0.068 | 0.007 | -0.236 (active) | -0.001 | 0.109 | 0.029 | 0.036 | -0.079 | 0.093 |
